PubChem BioAssay
Calls of active or inactive are those of the source. The rule behind the calls is not given here.

Each compound was assayed on Aerobactin synthetase IucA (Klebsiella pneumoniae, hypervirulent) (assay: biochemical IucA inhibition screen of LOPAC library by absorbance (AID 1346212;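 note: 100% = no compound wells and 0% = no enzyme wells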)). Conditions: IucA enzyme assay, absorbance (OD) readout; active compounds read low;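 tested at 8 µM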.
`CCCn1c(=O)c2[nH]c(-c3ccc(OCC(=O)NCCN)cc3)nc2n(CCC)c1=O` was tested, and the remaining activity was 109% (inactive).
In the case of `CC(C)C[C@H]1C(=O)N2CCC[C@H]2[C@]2(O)O[C@](NC(=O)[C@@H]3C=C4c5cccc6[nH]c(Br)c(c56)C[C@H]4N(C)C3)(C(C)C)C(=O)N12`, the remaining activity is reported as 108% (inactive).
With `C[C@]12C=CC(=O)C=C1CC[C@@H]1C2=CC[C@]2(C)[C@@H](C(=O)CN3CCN(c4cc(N5CCCC5)nc(N5CCCC5)n4)CC3)CC[C@@H]12` the remaining activity was 102% (inactive).
`S=C(Nc1ccccc1)Nc1nccs1` was tested, and the remaining activity was 125% (inactive).
For `Nc1ncnc2c1ncn2C1CCCO1` (centres undefined), the remaining activity was 75.8% (inactive).
`CN(C)C(=O)/N=N/C(=O)N(C)C` was tested, and the remaining activity was 93.2% (inactive).
With `C[C@]12CC[C@@H]3c4ccc(O)cc4CC[C@H]3[C@@H]1CC[C@@H]2O` the remaining activity was 99.8% (inactive).
For `O=C(Nc1ccccc1)c1cc([N+](=O)[O-])ccc1Cl`, the remaining activity was 115% (inactive).
With `COc1cc(N)c(Cl)cc1C(=O)OCCN1CCCCC1` the remaining activity was 110% (inactive).
For `Brc1c(NC2=NCCN2)ccc2nccnc12`, the remaining activity was 105% (inactive).
For `N#Cc1c(-c2ccccc2)no[n+]1[O-]`, the remaining activity was 125% (inactive).
`C[C@]12C[C@H](O)[C@H]3[C@@H](CCC4=CC(=O)CC[C@@]43C)[C@@H]1CC[C@@H]2C(=O)CO` was tested, and the remaining activity was 110% (inactive).
For `COc1cc(=O)n(C)c2c(OCC(O)C(C)(C)O)cccc12` (centres undefined), the remaining activity was 108% (inactive).
In the case of `N[C@H]1CONC1=O`, the remaining activity is reported as 113% (inactive).
For `COC(=O)Nc1nc2ccc(C(=O)c3cccs3)cc2[nH]1`, the remaining activity was 117% (inactive).
With `Cn1ccnc1` the remaining activity was 101% (inactive).
With `NCCS(=O)O` the remaining activity was 101% (inactive).
For `C[N+](C)(C)CCOP(=O)(O)OP(=O)([O-])OC[C@H]1O[C@@H](n2ccc(N)nc2=O)[C@H](O)[C@@H]1O`, the remaining activity was 115% (inactive).
`CC(C)(C)c1ccc(S(=O)(=O)/C=C/C#N)cc1` was tested, and the remaining activity was 119% (inactive).
`NC(=NCCC[C@H](N)C(=O)O)NO` was tested, and the remaining activity was 101% (inactive).
With `CC(C)(C=O)Cc1cc(C(C)(C)C)c(O)c(C(C)(C)C)c1` the remaining activity was 115% (inactive).
`C[C@@H]1O[C@@H](O[C@H]2C[C@@H](O)[C@]3(CO)[C@H]4[C@H](O)C[C@]5(C)[C@@H](C6COC(=O)C6)CC[C@]5(O)[C@@H]4CC[C@]3(O)C2)[C@H](O)[C@H](O)[C@H]1O` (some centres undefined) was tested, and the remaining activity was 97.8% (inactive).
In the case of `NOCC(=O)O`, the remaining activity is reported as 124% (inactive).
In the case of `O=c1ccn([C@@H]2O[C@H](COP(=O)(O)OP(=O)(O)O)[C@@H](O)[C@H]2O)c(=O)[nH]1`, the remaining activity is reported as 106% (inactive).
With `NC/C=C\C(=O)O` the remaining activity was 124% (inactive).
`Cc1ccc(C(=O)O[C@H](C(=O)O)[C@@H](OC(=O)c2ccc(C)cc2)C(=O)O)cc1` (tested in a mixture with another compound) was tested, and the remaining activity was 112% (inactive).
In the case of `O=C(O)CN(CCN(CC(=O)O)CC(=O)O)CCN(CC(=O)O)CC(=O)O`, the remaining activity is reported as 90.9% (inactive).
In the case of `COCC(=O)O[C@]1(CCN(C)CCCc2nc3ccccc3[nH]2)CCc2cc(F)ccc2[C@@H]1C(C)C`, the remaining activity is reported as 128% (inactive).
For `O=C(O)CCC/C=C\C[C@@H]1[C@@H](/C=C/[C@H](O)C2Cc3ccccc3C2)[C@@H](F)C[C@@H]1O`, the remaining activity was 97.7% (inactive).
`NC(N)=NC(=O)Cc1c(Cl)cccc1Cl` was tested, and the remaining activity was 119% (inactive).
For `CCCc1c(-c2ccc(O)cc2)nn(-c2ccc(O)cc2)c1-c1ccc(O)cc1`, the remaining activity was 102% (inactive).
For `O=C(O)/C(=C/c1c(C(=O)O)[nH]c2cc(Cl)cc(Cl)c12)c1ccccc1`, the remaining activity was 117% (inactive).
For `N=c1ccn2c(n1)O[C@H]1[C@H](O)[C@@H](CO)O[C@H]12`, the remaining activity was 95.9% (inactive).
For `CC(C)[N+]1(C)[C@@H]2CC[C@H]1CC(OC(=O)C(CO)c1ccccc1)C2` (some centres undefined), the remaining activity was 118% (inactive).
`O=C(O)CP(=O)(O)O` was tested, and the remaining activity was 89.1% (inactive).
In the case of `O=C1NC(=S)S/C1=C/c1cc(Br)ccc1OCc1ccccc1Br`, the remaining activity is reported as 116% (inactive).
For `Nc1ncnc2n[nH]c(Nc3ccc(F)cc3)c12`, the remaining activity was 101% (inactive).
For `Nc1nc2ccc(OC(F)(F)F)cc2s1`, the remaining activity was 98.9% (inactive).
In the case of `CCCCCC[C@@H]([C@@H](C)O)n1cnc2c(N)ncnc21`, the remaining activity is reported as 99.4% (inactive).
